Source: PubChem BioAssay (EPA / NIEHS)
Calls of active or inactive are those of the source. Rule for the calls: active = hit-call score of the fitted dose curve at least 0.9, where 1 is the maximum; inactive = score below 0.9.

Assays:
Conditions in all cases: mRNA level, 48 h; actives raise or lower the signal
[1] = read-out: Bcl-2 (BAX) gene, BAX (gene 581); test: LTEA_HepaRG_BAX: Life Technologies and Expression Analysis (LTEA) Assay for Bcl-2 (BAX) gene using HepaRG (AID 2283470)
Outline: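 qRT-PCR read-out of BAX mRNA, normalized to three housekeeping genes, after 48 h chemical exposure of human HepaRG cells in serum-free induction medium; eight-point half-log series, top 100 uM, 0.5% DMSO vehicle; bidirectional fit versus DMSO.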

[2] = read-out: adenosine kinase (ADK) gene, ADK (gene 132); test: LTEA_HepaRG_ADK: Life Technologies and Expression Analysis (LTEA) Assay for adenosine kinase (ADK) gene using HepaRG (AID 2283471)
Outline: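 Read-out is ADK transcript level measured by qRT-PCR and normalised to three housekeeping genes. Cells are human HepaRG, dosed for 48 h at up to 100 uM in 0.5% DMSO. Gain or loss of signal is fitted against DMSO controls.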

[3] = read-out: Alpha-fetoprotein (AFP) gene, AFP (gene 174); test: LTEA_HepaRG_AFP: Life Technologies and Expression Analysis (LTEA) Assay for Alpha-fetoprotein (AFP) gene using HepaRG (AID 2283472)
Outline: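 qRT-PCR (Fluidigm TaqMan) readout of AFP transcript, normalized to three housekeeping genes, fitted bidirectionally against 0.5% DMSO baseline. HepaRG cells received chemicals for 48 h in serum-free induction medium, top concentration 100 uM, half-log steps.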

BCL2L11 (gene 10018) = test: LTEA_HepaRG_BCL2L11: Life Technologies and Expression Analysis (LTEA) Assay for Bcl-2 (BCL2L11) gene using HepaRG (AID 2283473)
Outline: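 HepaRG, 48 h exposure, 8-pt half-log series from 100 uM in 0.5% DMSO, duplicates; qRT-PCR (Fluidigm TaqMan) for BCL2L11, housekeeping-normalized; bidirectional curve fit relative to DMSO baseline.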

[4] = read-out: Apolipoprotein A-V (APOA5) gene, APOA5 (gene 116519); test: LTEA_HepaRG_APOA5: Life Technologies and Expression Analysis (LTEA) Assay for Apolipoprotein A-V (APOA5) gene using HepaRG (AID 2283474)
Outline: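 HepaRG, 48 h chemical exposure in serum-free induction medium, 8-pt half-log series (top 100 uM), 0.5% DMSO vehicle, duplicates. Readout: APOA5 mRNA by qRT-PCR, housekeeping-normalized; bidirectional fit vs DMSO baseline.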

[5] = read-out: Apoptosis regulator Bcl-2 (Homo sapiens) (UniProt P10415); test: LTEA_HepaRG_BCL2: Life Technologies and Expression Analysis (LTEA) Assay for Bcl-2 gene using HepaRG (AID 2283475)
Outline: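 qRT-PCR read-out (Fluidigm TaqMan) of BCL2 transcript, normalised to three housekeeping genes, after 48 h chemical exposure of HepaRG cells; 8-point half-log series, top 100 uM, 0.5% DMSO vehicle. Gain or loss of signal fitted relative to DMSO baseline.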

[6] = read-out: Bcl-2 (BID) gene, BID (gene 637); test: LTEA_HepaRG_BID: Life Technologies and Expression Analysis (LTEA) Assay for Bcl-2 (BID) gene using HepaRG (AID 2283476)
Outline: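 HepaRG, 48 h exposure, 8-pt half-log series, top 100 uM, 0.5% DMSO vehicle, duplicates. Readout: BID mRNA by TaqMan qRT-PCR; housekeeping-normalized; bidirectional curve fit vs DMSO baseline.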

Caspase-3 (Homo sapiens) = Caspase-3 (Homo sapiens) (UniProt P42574); test: LTEA_HepaRG_CASP3: Life Technologies and Expression Analysis (LTEA) Assay for cysteine-aspartic acid protease (CASP3) using HepaRG (AID 2283477)
Outline: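 HepaRG, 48 h exposure, 8 conc. (top 100 uM, half-log steps, duplicate), 0.5% DMSO vehicle; qRT-PCR of CASP3 transcript, housekeeping-normalised (ACTB/GAPDH/POLR2A); bidirectional curve fit vs DMSO baseline.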

[7] = read-out: Cytochrome P450 (CYP24A1), CYP24A1 (gene 1591); test: LTEA_HepaRG_CYP24A1: Life Technologies and Expression Analysis (LTEA) Assay for Cytochrome P450 (CYP24A1) using HepaRG (AID 2283478)
Outline: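 qRT-PCR read-out: CYP24A1 transcript levels normalized to three housekeeping genes, bidirectional curve fits against 0.5% DMSO baseline. Human HepaRG cells treated 48 h with chemicals at eight concentrations from 100 uM in half-log steps.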

[8] = read-out: Cytochrome P450 (CYP1A2), CYP1A2 (gene 1544); test: LTEA_HepaRG_CYP1A2: Life Technologies and Expression Analysis (LTEA) Assay for Cytochrome P450 (CYP1A2) using HepaRG (AID 2283479)
Outline: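 HepaRG, 48 h exposure, top 100 uM, half-log 8-pt, 0.5% DMSO vehicle, duplicates. Readout: TaqMan qRT-PCR of CYP1A2 mRNA, housekeeping-normalized (ACTB/GAPDH/POLR2A). Gain/loss fit relative to DMSO baseline.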

[9] = read-out: cysteine-aspartic acid protease (CASP8), CASP8 (gene 841); test: LTEA_HepaRG_CASP8: Life Technologies and Expression Analysis (LTEA) Assay for cysteine-aspartic acid protease (CASP8) using HepaRG (AID 2283480)
Outline: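 CASP8 transcript measured by TaqMan qRT-PCR with ACTB/GAPDH/POLR2A normalization, after 48 h chemical exposure of HepaRG cells in serum-free induction medium. Eight concentrations, top 100 uM, half-log steps, 0.5% DMSO vehicle; fits in both directions versus DMSO.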

[10] = read-out: Cytochrome P450 (CYP2B6), CYP2B6 (gene 1555); test: LTEA_HepaRG_CYP2B6: Life Technologies and Expression Analysis (LTEA) Assay for Cytochrome P450 (CYP2B6) using HepaRG (AID 2283481)
Outline: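 Read-out is CYP2B6 mRNA by TaqMan qRT-PCR, normalized to three housekeeping genes and fitted bidirectionally against 0.5% DMSO baseline. Human HepaRG cells received test chemicals for 48 h, top concentration 100 uM, half-log dilutions.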

[11] = read-out: Cytochrome P450 2C19 (Homo sapiens) (UniProt P33261); test: LTEA_HepaRG_CYP2C19: Life Technologies and Expression Analysis (LTEA) Assay for CYP2C19 using HepaRG (AID 2283482)
Outline: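 HepaRG, 48 h chemical exposure, 8-pt half-log series from 100 uM in 0.5% DMSO, duplicates. Readout: CYP2C19 mRNA by TaqMan qRT-PCR, housekeeping-normalized. Bidirectional fit vs DMSO baseline; phenobarbital 1mM as induction control.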

CYP2C8 (gene 1558) = test: LTEA_HepaRG_CYP2C8: Life Technologies and Expression Analysis (LTEA) Assay for CYP2C8 using HepaRG (AID 2283483)
Outline: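 CYP2C8 expression measured by TaqMan qRT-PCR and normalized to three housekeeping genes. HepaRG cultures were treated for 48 h with an eight-point half-log series topping at 100 uM, vehicle 0.5% DMSO, duplicates; fitted both directions against DMSO.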

CYP2C9 (gene 1559) = test: LTEA_HepaRG_CYP2C9: Life Technologies and Expression Analysis (LTEA) Assay for CYP2C9 using HepaRG (AID 2283484)
Outline: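 CYP2C9 transcript level, quantified by TaqMan qRT-PCR against three housekeeping genes, was fitted bidirectionally relative to 0.5% DMSO. HepaRG cultures were treated 48 h, in duplicate, at eight half-log concentrations topping at 100 uM.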

CYP2E1 (gene 1571) = test: LTEA_HepaRG_CYP2E1: Life Technologies and Expression Analysis (LTEA) Assay for CYP2E1 using HepaRG (AID 2283485)
Outline: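 CYP2E1 transcript was measured by TaqMan qRT-PCR in human HepaRG cultures after 48 h chemical exposure (top 100 uM, half-log steps, 0.5% DMSO vehicle). Housekeeping-gene normalization; gain or loss fitted relative to DMSO baseline.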

CYP4A11 (gene 1579) = test: LTEA_HepaRG_CYP4A11: Life Technologies and Expression Analysis (LTEA) Assay for CYP4A11 using HepaRG (AID 2283486)
Outline: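 CYP4A11 transcript levels were quantified by TaqMan qRT-PCR after HepaRG human liver cells were treated for 48 hours with test chemicals (top 100 uM, half-log dilutions, 0.5% DMSO). Gain or loss of signal was fitted relative to DMSO.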

[12] = read-out: Cytochrome P450 3A4 (Homo sapiens) (UniProt P08684); test: LTEA_HepaRG_CYP3A4: Life Technologies and Expression Analysis (LTEA) Assay for CYP3A4 using HepaRG (AID 2283487)
Outline: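 HepaRG, 48 h exposure, 8-pt CRC from 100 uM (half-log), 0.5% DMSO, duplicates; serum-free induction medium. Readout: CYP3A4 mRNA, qRT-PCR, ACTB/GAPDH/POLR2A normalization. Bidirectional fit vs DMSO.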

[13] = read-out: DNA damage-inducible transcript 3 (DDIT3), DDIT3 (gene 1649); test: LTEA_HepaRG_DDIT3: Life Technologies and Expression Analysis (LTEA) Assay for DNA damage-inducible transcript 3 (DDIT3) using HepaRG (AID 2283488)
Outline: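 qRT-PCR readout (Fluidigm TaqMan), housekeeping-normalized to ACTB, GAPDH, POLR2A. HepaRG cells, 48 h exposure, 8-point half-log series from 100 uM in 0.5% DMSO, duplicates. Gain or loss of signal fitted against DMSO baseline.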

[14] = read-out: Pro-epidermal growth factor (Homo sapiens) (UniProt P01133); test: LTEA_HepaRG_EGF: Life Technologies and Expression Analysis (LTEA) Assay for Epidermal growth factor (EGF) using HepaRG (AID 2283489)
Outline: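 qRT-PCR readout of EGF transcript after 48 h chemical exposure of HepaRG cells; eight concentrations from 100 uM down in half-log steps, duplicate wells, 0.5% DMSO vehicle. Bidirectional curve fitting against DMSO baseline.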

Measured: outcome

Caspase-3 (Homo sapiens), sequence (P42574 whole entry, looked up): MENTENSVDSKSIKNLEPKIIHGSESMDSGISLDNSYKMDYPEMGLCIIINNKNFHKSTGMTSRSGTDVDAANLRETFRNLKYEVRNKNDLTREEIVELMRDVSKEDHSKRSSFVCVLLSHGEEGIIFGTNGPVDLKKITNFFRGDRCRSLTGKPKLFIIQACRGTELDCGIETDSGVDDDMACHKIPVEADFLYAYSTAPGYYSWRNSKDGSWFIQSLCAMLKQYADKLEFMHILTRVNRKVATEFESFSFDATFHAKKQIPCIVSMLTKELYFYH
Cytochrome P450 2C19 (Homo sapiens), sequence (P33261 whole entry, looked up): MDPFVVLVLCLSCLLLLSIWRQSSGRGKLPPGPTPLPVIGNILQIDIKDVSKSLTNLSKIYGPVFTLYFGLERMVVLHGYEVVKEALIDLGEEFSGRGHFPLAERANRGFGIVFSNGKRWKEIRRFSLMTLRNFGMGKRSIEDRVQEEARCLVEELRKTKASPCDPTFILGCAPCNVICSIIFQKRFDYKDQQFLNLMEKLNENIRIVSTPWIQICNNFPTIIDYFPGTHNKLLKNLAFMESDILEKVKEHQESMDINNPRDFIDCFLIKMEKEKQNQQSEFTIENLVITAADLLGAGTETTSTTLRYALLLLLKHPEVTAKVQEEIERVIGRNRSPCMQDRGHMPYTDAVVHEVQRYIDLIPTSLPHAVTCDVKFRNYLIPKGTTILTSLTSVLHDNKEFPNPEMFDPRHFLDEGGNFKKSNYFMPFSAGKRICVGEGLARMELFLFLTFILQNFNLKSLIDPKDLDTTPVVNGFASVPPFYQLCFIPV
Apoptosis regulator Bcl-2 (Homo sapiens), sequence (P10415 whole entry, looked up): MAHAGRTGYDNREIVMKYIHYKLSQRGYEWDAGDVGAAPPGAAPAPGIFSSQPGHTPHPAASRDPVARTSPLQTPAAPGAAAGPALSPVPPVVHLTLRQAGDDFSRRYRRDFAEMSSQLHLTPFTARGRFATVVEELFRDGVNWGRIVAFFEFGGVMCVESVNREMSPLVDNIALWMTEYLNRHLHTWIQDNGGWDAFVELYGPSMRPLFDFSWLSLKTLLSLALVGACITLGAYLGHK
Cytochrome P450 3A4 (Homo sapiens), sequence (P08684 whole entry, looked up): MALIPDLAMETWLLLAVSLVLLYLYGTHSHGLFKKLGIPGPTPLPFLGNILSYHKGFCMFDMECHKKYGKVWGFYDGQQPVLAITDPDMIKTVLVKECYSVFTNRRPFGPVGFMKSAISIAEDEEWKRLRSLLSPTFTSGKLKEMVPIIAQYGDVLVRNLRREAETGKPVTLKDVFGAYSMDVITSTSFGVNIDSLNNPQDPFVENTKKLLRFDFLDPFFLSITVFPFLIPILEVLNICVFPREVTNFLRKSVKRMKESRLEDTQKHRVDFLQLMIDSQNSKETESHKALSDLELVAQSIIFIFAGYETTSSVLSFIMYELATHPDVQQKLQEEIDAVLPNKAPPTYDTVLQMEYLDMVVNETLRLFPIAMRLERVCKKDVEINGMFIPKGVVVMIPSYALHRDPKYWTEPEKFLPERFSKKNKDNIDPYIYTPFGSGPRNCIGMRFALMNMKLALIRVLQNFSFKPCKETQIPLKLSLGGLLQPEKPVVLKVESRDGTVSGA

CS(=O)(=O)OCCCCOS(C)(=O)=O
inactive: all assays above
